AMA1 RON2 block: inhibitors of Plasmodium falciparum AMA1-RON2 interaction; AlphaScreen AMA1-biotinylated RON2 peptide binding; Potency, µM (highest dose often 58.2 µM), without a hit: top-dose activity change, negative = inhibition, hits mostly inhibitors; 0.2% of 360,000 active;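 further: potency means the concentration at half of the fitted maximal effect; 0% = vehicle wells and -100% = peptide control; nearly all actives have a fitted effect of over 45% in size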
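AMA1 (3D7) with his tag at 25 nM final met compounds first, then biotinylated RON2 peptide at 25 nM; detection used donor plus acceptor beads, 10 µg/mL apiece, read by AlphaScreen after 30 min at room temperature.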
SARS PLP yeast: SARS-CoV PLP inhibition in yeast. 0.19% of 330,000 active. Potency, µM (doses to about 32.9 µM), for the others: at the highest dose activity, positive = growth rescue, usual class: activators. S. cerevisiae expressing SARS-CoV PLpro, growth rescue; calls by dose curve; further: potency means the concentration at half of the fitted maximal effect; 0% is about no effect; nearly all actives have a fitted effect of over 55% in size
AmpC inh detg: AmpC beta-lactamase inhibition with detergent present; AmpC hydrolysis of nitrocefin, absorbance 480 nm, 0.01% Triton; 0.041% of 370,000 active; AID 485294; P00811; Potency, µM (titrated, usually from 114 µM), for the others: top-dose activity change, negative = inhibition, hits mostly inhibitors;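 further: potency means the concentration at half of the fitted maximal effect; 0% = no-compound wells and -100% = no-enzyme wells; nearly all actives have a fitted effect of over 25% in size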
Target sequence (P00811 whole entry, looked up): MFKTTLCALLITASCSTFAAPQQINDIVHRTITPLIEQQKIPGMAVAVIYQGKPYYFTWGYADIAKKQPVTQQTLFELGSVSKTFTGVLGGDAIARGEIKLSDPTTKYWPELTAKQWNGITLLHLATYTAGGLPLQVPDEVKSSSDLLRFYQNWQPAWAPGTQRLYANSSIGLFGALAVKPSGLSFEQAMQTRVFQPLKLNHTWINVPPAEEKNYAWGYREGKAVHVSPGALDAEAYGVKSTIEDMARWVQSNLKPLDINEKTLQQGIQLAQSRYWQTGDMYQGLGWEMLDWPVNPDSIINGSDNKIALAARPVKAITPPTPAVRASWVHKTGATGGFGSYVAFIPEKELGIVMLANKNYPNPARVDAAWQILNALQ
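20 mM phosphate pH 7.0 + 0.01% (detergent screen) or 0.0001% Triton X-100; 5.3 nM AmpC reagent; cpd preinc 15 min RT; nitrocefin (800 uM stock) to start; A480 q20 s × 4 min; Activity was normalised to no-enzyme and no-compound control wells.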
Shiga inhibitor: blocks Shiga toxin action in Vero cells; 9.2% of 290,000 active; inhibition, % at 38.7 µM; Vero cells, Shiga toxin protein synthesis inhibition reporter; in the data active means inhibition mostly above about 28%, no sharp cut-off; inactive means mostly below about 43%; further: 0% is about no effect
CHX counter: counter-screen hit for Shiga toxin inhibitors, cycloheximide | cell reporter, cycloheximide protein synthesis inhibition counterscreen | max response, % | 12% of 300,000 active | AID 2314; in the data active means max response mostly above about 13%, no sharp cut-off; inactive means mostly below about 14%; further: read at 38.3 µM for the half of the compounds with a filed dose; 0% is about no effect
AmpC inh no detg: blocks E. coli AmpC beta-lactamase in detergent-free assay; Potency, µM (titrated, usually from 57.1 µM), for inactives: at the top dose activity change, negative = inhibition, usual class: inhibitors; AmpC nitrocefin hydrolysis, absorbance 480 nm, 0.0001% Triton; 0.52% of 330,000 active;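 further: potency means the concentration at half of the fitted maximal effect; plate controls were no compound for no effect and no enzyme for full effect; nearly all actives have a fitted effect of over 20% in size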
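AmpC (5.3 nM in the dispensed reagent) in 20 mM phosphate pH 7.0 with 0.01% (detergent screen) or 0.0001% Triton X-100 was preincubated with compounds for 15 min at room temperature. Nitrocefin was then added from an 800 uM solution, and hydrolysis was followed at 480 nm.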
Active calls of the source: *; ? = inconclusive; · = no result shown; ! = not confirmed by another sample; [ ] = remark or other dose. The sample as a whole holds a higher share of hits than the screen did. Unless noted, the call rests on the fitted dose curve; in most records, active means well fitted curve in the direction sought with a large enough effect; inconclusive means small, poorly fitted or top-dose-only effect, or another doubt; inactive means no such curve, though single readings can be large; an effect the other way counts as inactive or inconclusive.

SMILES	AMA1 RON2 block	SARS PLP yeast	AmpC inh detg	Shiga inhibitor	CHX counter	AmpC inh no detg
COc1cc(OC)cc(-c2nc(-c3cccs3)no2)c1	-5.7%	7.0%	0.9%	76.0	43.6*	1.7%
Oc1cccc2c(NC(=S)Nc3ccc(SC(F)F)cc3)cccc12	29.5%	-30.7%	-4.4%	134.9*	82.3*	-48.7%
O=C(C1CCCN(Cc2ccc(F)cc2)C1)N1CCCCC1 (stereo not given)	-9.4%	-2.6%	-9.4%	-5.7	8.2	-0.5%
Cc1nnc(N/N=C/c2cc(C)n(-c3ccc(F)cc3)c2C)n1N	36.4%	-9.1%	?	3.7	24.0*	1.5%
NC(=O)c1ccc(NC(=O)c2cccc(Oc3ccccc3)c2)cc1	-1.4%	0.5%	7.8%	102.1	6.7	-22.6%
CC(C)n1nnc(-c2ccc(OCc3ccccc3F)cc2)n1	45.3%	-6.8%	?	·	26.3*	-15.5%
CC(=O)Nc1ccc(S(=O)(=O)NC(CC(=O)NC2CCCCC2C)C(C)C)cc1 (stereo not given)	9.7%	3.7%	-7.9%	-11.9	-0.7	-18.4%
O=C1c2ccccc2C(=O)C1Cc1cccc2ccccc12	17.8%	0.3%	1.2%	66.1	20.2*	-39.3%
Cc1ccc(-c2nn(-c3ccccc3)cc2/C=N/NS(=O)(=O)c2ccccc2)cc1	-11.4%	-8.1%	?	39.4	36.1*	-50.2%
COc1ccc(C2CC(c3cccs3)=NN2C(=O)CSC2=NCCS2)cc1 (stereo not given)	-2.7%	-1.1%	0.9%	19.7	23.3	4.3%
Cc1cccc(OCc2nnc(-c3ccc(F)cc3)o2)c1	65.6%	5.2%	-6.3%	·	·	-25.5%
c1ccc2nc(-c3ccncc3)ccc2c1	-4.1%	-7.4%	-2.2%	84.3*	33.8*	2.3%
Cc1ccc(SCCN2CCN(CC(C)C)CCC2=O)cc1	-7.6%	4.6%	-3.5%	84.5*	31.2*!	56.9%
O=C(NCC1CCCN1S(=O)(=O)c1cccs1)C(=O)Nc1ccc(F)cc1 (stereo not given)	9.6%	-1.7%	?	·	·	28.2µM*
N#C/C(=C(/O)CN1CCN(c2ccccc2F)CC1)c1nc(-c2ccc(Cl)cc2)cs1	75.5%	1.3%	-13.2%	-6.8	1.9	-33.5%
COCCNC(=S)N1Cc2ccccc2-n2nncc2C1	12.8%	·	·	·	·	·
O=c1[nH]c2cc3c(cc2cc1C(c1nnnn1Cc1ccccc1)N1CCCc2ccccc21)OCO3 (stereo not given)	10.1%	-9.8%	-1.3%	43.9*	15.7*	-26.0%
CC1(c2ccccc2Cl)NC(=O)N(CC(=O)Nc2ccccc2OC(F)F)C1=O (stereo not given)	-15.1%	-1.9%	-8.4%	-9.7	-2.9	-25.8%
CCOC(=O)C1=C(COC(=O)[C@@H]2CCCN2S(=O)(=O)c2ccc(C)cc2)NC(=O)NC1C (stereo not given in full)	-9.2%	-0.8%	1.4%	9.8	12.1*	29.4%
Cc1csc(NS(=O)(=O)c2ccc(Cl)cc2)n1	-2.3%	1.4%	7.4%	15.4	3.5	-27.6%
Cc1ccc(OCCn2c(=O)oc3ccc(C)cc32)cc1	45.4%	-1.5%	6.7%	24.4	19.7*	-8.6%
O=C(c1ccc2c(c1)OCO2)N1CCCc2ccccc21	11.2%	1.5%	?	73.7*	39.7*	-15.9%
COc1ccc(CCNc2nc3ccc(Cl)cc3n3cnnc23)cc1OC	·	·	-5.6%	·	·	·
O=C(Cc1ccccc1)NCCSCc1ccccc1	4.9%	-7.3%	-17.9%	26.5	18.9*	-14.9%
CCN(CC)c1ccc(CNc2nc3ccccc3n2C)cc1	-6.3%	0.4%	-1.5%	43.8*	8.2	-27.9%
SMILES	AMA1 RON2 block	SARS PLP yeast	AmpC inh detg	Shiga inhibitor	CHX counter	AmpC inh no detg
COc1cccc(-c2nnc(SCc3nc4ccccc4s3)n2C)c1	3.1%	0.6%	?	15.8	23.8*	-18.2%
Cc1ccc(NC(=O)c2ncn(CCCNCCCc3ccccc3)n2)cc1C	7.8%	·	·	·	·	·
CC1=CN2C(=N)/C(=C/c3cn(CCCOc4ccccc4C)c4ccccc34)C(=O)N=C2S1	3.9%[2.32 µM]	0.9%	0.1%	24.3*	66.9*	-21.8%
COc1ccc(Br)cc1/C=N/NC(=O)c1cccnc1	5.1%	19.8%	6.1%	-9.6	1.5	-23.8%
CC(C)Cc1ccc([C@@H](C)C(=O)NS(C)(=O)=O)cc1	·	·	·	-2.2	-7.0	·
COc1ccc(CN(C(=O)c2ccco2)c2ccc(Br)cc2)cc1OC	-11.6%	10.4%	-5.8%	-5.4	-3.7	73.2%
O=[N+]([O-])c1cc(S(=O)(=O)c2ccc(N3CCCCC3)c([N+](=O)[O-])c2)ccc1N1CCCCC1	-20.4%	1.7%	2.3%	-3.7	-4.1	10µM*
O=C(c1cc(COc2cccc(C(F)(F)F)c2)on1)N1C[C@@H]2CCC[C@H]1C2	11.9%	-5.0%	-11.2%	77.3*	33.6*	112.3%
O=c1[nH]nc(N=Nc2c(O)[nH]c3ccc(F)cc23)c(=O)[nH]1	124.3%	·	·	·	·	·
O=C(CCn1cnc2ccccc2c1=O)Nc1ccc2c(c1)OCCO2	?	3.7%	?	73.4*	14.4*	-16.0%
Cc1nc(-c2ccccc2)sc1C(=O)/C=C/c1ccc(Cl)cc1	-0.1%	-1.6%	-12.9%	-15.6	-1.0	-19.0%
COc1ccc(CCC(=O)Nc2cccc(Cl)c2)cc1	23.1%	-30.5%	-4.5%	17.8	9.0	-18.3%
O=C(NCc1ccc(Cl)cc1Cl)Nc1ccccc1	20.9%	·	·	·	·	·
O=C(NN=C1c2ccccc2-c2ccccc21)c1ccccn1	32.0%	-3.4%	-4.4%	60.5	1.3	-19.4%
CO/N=C/Cc1c([N+](=O)[O-])c(C)nn1C	1.5%	0.9%	-0.6%	-7.4	6.0	-17.8%
CCOc1ccc(C(=O)N/N=C(\c2ccccc2)c2ccccn2)cc1	-4.3%	-38.4%	1.4%	61.4*	42.3*	-16.3%
Cc1ccc(C2CCN(C(=O)Nc3ccc(Cl)cc3)C2)cc1 (stereo not given)	·	·	3.2%	·	·	·
CC(=O)Nc1ccc(S(=O)(=O)c2ccc(C)cc2)cc1	-4.6%	-1.1%	-0.1%	-11.0	-1.2	-15.8%
CCc1cc(C(=O)NCc2ccccc2)no1	·	·	-2.8%	·	·	·
COc1ccc(N2CCN(C(=O)c3cc4c(=O)n(Cc5ccco5)ccc4nc3C)CC2)cc1	·	·	1.9%	·	·	·
Cc1ccccc1NC(=O)C1CC(=O)OC12CCOC(C)(C)C2 (stereo not given)	15.1%	0.7%	10.7%	2.3	7.1	-0.5%
COc1cc(C(=O)Nc2ccc3c(c2)OCO3)c([N+](=O)[O-])cc1OC	0.0%	3.2%	5.7%	16.4	-0.8	-7.1%
COc1ccc(-c2csc(-c3ccccc3)n2)c(OC)c1	18.5%	-17.8%	2.0%	114.7*	53.1*	-25.0%
CCSc1nnc(NC(=O)COc2ccccc2[N+](=O)[O-])s1	44.8%	0.3%	-6.8%	184.6*	62.4*	-29.4%

High-throughput results (PubChem BioAssay)
